# Inconclusive results are not listed. The source made the active and inactive calls. Calls follow the shape of the dose curve; as a rule, active = well fitted curve in the direction sought with a large enough effect; inconclusive = small, poorly fitted or top-dose-only effect, or another doubt; inactive = no such curve, though single readings can be large; an effect the other way counts as inactive or inconclusive.
# How the values were obtained:
# [1] = qHTS of pediatric cancer cell lines to identify multiple opportunities for drug repurposing: Primary screen for TC32 cells (AID 1347089); also: nearly all actives have a fitted effect of over 60% in size
# Procedure, shortened: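 A viability screen of TC32 cells was run over 48 h, with primary MIPE doses spanning 0.78 nM–46 µM and NPC doses 0.59 nM–46 µM. ATP luminescence (CellTiter-Glo) served as the read-out.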
# [2] = qHTS of pediatric cancer cell lines to identify multiple opportunities for drug repurposing: Primary screen for SJ-GBM2 cells (AID 1347091)
# Procedure, shortened: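 Cell viability, CellTiter-Glo luminescence; 500-1,000 cells/well, 8- or 11-point titration, 48 h compound exposure at 37 degrees C, 5% CO2. Controls: DMSO neutral, bortezomib 2.3 µM final as positive.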
# [3] = qHTS of pediatric cancer cell lines to identify multiple opportunities for drug repurposing: Primary screen for SK-N-MC cells (AID 1347093)
# Procedure, shortened: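 Metabolically active cells were quantified by ATP-dependent luminescence (CellTiter-Glo, 15 min at room temperature) following 48 h treatment. Cells had been plated at 500-1,000 per well and settled for 5 h beforehand.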
# [4] = qHTS of pediatric cancer cell lines to identify multiple opportunities for drug repurposing: Primary screen for BT-37 cells (AID 1347094)
# Procedure, shortened: (§1)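 ATP-based luminescence (CellTiter-Glo) quantifies viability after a 48-hour exposure. Compounds are dosed across 8 or 11 final concentrations; DMSO and 2.3 µM bortezomib serve as controls.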
# [5] = qHTS of pediatric cancer cell lines to identify multiple opportunities for drug repurposing: Primary screen for NB-EBc1 cells (AID 1347095)
# Procedure, shortened: as §1
# [6] = qHTS of pediatric cancer cell lines to identify multiple opportunities for drug repurposing: Primary screen for Saos-2 cells (AID 1347097); also: nearly all actives have a fitted effect of over 40% in size
# Procedure, shortened: as §1
# [7] = qHTS of pediatric cancer cell lines to identify multiple opportunities for drug repurposing: Primary screen for SK-N-SH cells (AID 1347098); also: nearly all actives have a fitted effect of over 65% in size
# Procedure, shortened: (§2)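 Cells (500-1,000/well) rested 5 h, then received compounds for 48 h; metabolically active cells were measured by CellTiter-Glo luminescence. Final concentrations spanned up to 46 µM (MIPE, 11-point) or 0.59 nM-46 µM (NPC, 8-point) in primary screens, 11-point in follow-ups.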
# [8] = qHTS of pediatric cancer cell lines to identify multiple opportunities for drug repurposing: Primary screen for BT-12 cells (AID 1347101); also: nearly all actives have a fitted effect of over 25% in size
# Procedure, shortened: as §2
# [9] = qHTS of pediatric cancer cell lines to identify multiple opportunities for drug repurposing: Primary screen for OHS-50 cells (AID 1347103); also: nearly all actives have a fitted effect of over 40% in size
# Procedure, shortened: as §2
# [10] = qHTS of pediatric cancer cell lines to identify multiple opportunities for drug repurposing: Primary screen for RD cells (AID 1347104); also: nearly all actives have a fitted effect of over 55% in size
# Procedure, shortened: as §1
# [11] = qHTS of pediatric cancer cell lines to identify multiple opportunities for drug repurposing: Primary screen for control Hh wild type fibroblast cells (AID 1347106); also: nearly all actives have a fitted effect of over 55% in size
# Procedure, shortened: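 Viability after 48 h compound treatment at 37C, 500-1,000 cells/well, read as ATP luminescence with CellTiter-Glo. Primary screens used 11-point (MIPE, 0.78 nM-46 µM) or 8-point (NPC, 0.59 nM-46 µM) final concentrations; follow-up screens used 11-point dilutions.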
# [12] = qHTS of pediatric cancer cell lines to identify multiple opportunities for drug repurposing: Primary screen for U-2 OS cells (AID 1347096); also: nearly all actives have a fitted effect of over 50% in size
# Procedure, shortened: as §2
# [13] = qHTS of pediatric cancer cell lines to identify multiple opportunities for drug repurposing: Primary screen for NB1643 cells (AID 1347099); also: nearly all actives have a fitted effect of over 50% in size
# Procedure, shortened: as §1
# [14] = qHTS of pediatric cancer cell lines to identify multiple opportunities for drug repurposing: Primary screen for LAN-5 cells (AID 1347100)
# Procedure, shortened: as §2
# [15] = qHTS of pediatric cancer cell lines to identify multiple opportunities for drug repurposing: Primary screen for Rh18 cells (AID 1347102); also: nearly all actives have a fitted effect of over 65% in size
# Procedure, shortened: as §2
# [16] = qHTS of pediatric cancer cell lines to identify multiple opportunities for drug repurposing: Primary screen for MG 63 (6-TG R) cells (AID 1347105); also: nearly all actives have a fitted effect of over 50% in size
# Procedure, shortened: as §1
# [17] = qHTS of pediatric cancer cell lines to identify multiple opportunities for drug repurposing: Primary screen for A673 cells (AID 1347092); also: nearly all actives have a fitted effect of over 45% in size
# Procedure, shortened: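 Titration-based qHTS on A673 cells: MIPE compounds spanned 11 points (0.78 nM to 46 µM final), NPC compounds 8 points (0.59 nM to 46 µM final). Viability after 48 h was measured by ATP luminescence.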
# Potency is read from the fitted curve at half-maximal effect.
Structure (SMILES),Potency [1],Potency [2],Potency [3],Potency [4],Potency [5],Potency [6],Potency [7],Potency [8],Potency [9],Potency [10],Potency [11],Potency [12],Potency [13],Potency [14],Potency [15],Potency [16],Potency [17]
CC(C)c1cnn2c(NCc3ccccc3)cc(N[C@@H](CO)[C@H](O)CO)nc12,1.47 µM (active),0.166 µM (active),0.296 µM (active),0.306 µM (active),0.187 µM (active),0.296 µM (active),0.304 µM (active),0.344 µM (active),0.273 µM (active),0.372 µM (active),inactive,,,,,,
Clc1cccc(-n2nnnc2NCc2ccccc2Oc2ccccn2)c1Cl,inactive,inactive,inactive,inactive,inactive,inactive,inactive,,,inactive,inactive,inactive,inactive,inactive,inactive,inactive,
Nc1nc(Nc2ccc(S(N)(=O)=O)cc2)nn1C(=O)c1c(F)cccc1F,14.7 µM (active),3.72 µM (active),3.32 µM (active),15.3 µM (active),5.26 µM (active),13.2 µM (active),8.57 µM (active),13.7 µM (active),9.68 µM (active),11.8 µM (active),,,,,inactive,,
O=C(O)Cn1nnc(-c2cc(N3CCC(Oc4cc(F)ccc4Br)CC3)no2)n1,inactive,0.469 µM (active),,,inactive,inactive,,inactive,,,,inactive,inactive,inactive,,inactive,0.372 µM (active)
Cc1ccc(C(=O)Nc2ccc(CN3CCN(C)CC3)c(C(F)(F)F)c2)cc1C#Cc1cnc2cccnn12,14.7 µM (active),3.72 µM (active),2.35 µM (active),6.85 µM (active),6.62 µM (active),2.35 µM (active),6.07 µM (active),6.85 µM (active),1.09 µM (active),3.32 µM (active),,,23.5 µM (active),11.8 µM (active),2.09 µM (active),7.43 µM (active),2.35 µM (active)
COc1cc2ncnc(Nc3ccc(F)c(Cl)c3)c2cc1NC(=O)C=CCN1CCCCC1,inactive,8.33 µM (active),,24.3 µM (active),26.4 µM (active),16.6 µM (active),,24.3 µM (active),7.69 µM (active),29.6 µM (active),inactive,,14.8 µM (active),14.8 µM (active),18.7 µM (active),inactive,18.7 µM (active)
Nc1ccc(S(=O)(=O)Nc2ncccn2)cc1,inactive,inactive,23.5 µM (active),inactive,inactive,inactive,,inactive,inactive,,inactive,inactive,inactive,inactive,inactive,inactive,inactive
CN1CCC(CNc2ccc3ncc(-c4cccc(OC(F)(F)F)c4)n3n2)CC1,inactive,16.6 µM (active),4.18 µM (active),21.7 µM (active),18.7 µM (active),18.7 µM (active),7.64 µM (active),27.3 µM (active),4.85 µM (active),18.7 µM (active),,,18.7 µM (active),14.8 µM (active),18.7 µM (active),23.5 µM (active),14.8 µM (active)
CCN(CC)CCNC(=O)c1ccc2nc(-c3ccccc3)c(-c3ccc(CN4CCC(n5c(=O)[nH]c6ccccc65)CC4)cc3)nc2c1,18.6 µM (active),16.6 µM (active),2.64 µM (active),10.9 µM (active),,6.62 µM (active),27.1 µM (active),,3.43 µM (active),3.32 µM (active),9.35 µM (active),3.72 µM (active),,5.9 µM (active),2.35 µM (active),7.43 µM (active),1.18 µM (active)
COc1cc(C(C)C)c2c(c1)S(=O)(=O)N(COc1cc(=O)n3cccc(OCCN4CCCCC4)c3n1)C2=O,inactive,26.4 µM (active),3.72 µM (active),,,26.4 µM (active),,inactive,,20.9 µM (active),,inactive,13.2 µM (active),,,inactive,7.43 µM (active)
Nc1ccccc1NC(=O)c1ccc(CNC(=O)OCc2cccnc2)cc1,8.29 µM (active),4.18 µM (active),0.0935 µM (active),3.85 µM (active),1.32 µM (active),2.35 µM (active),17.1 µM (active),7.69 µM (active),0.863 µM (active),,20.9 µM (active),,1.87 µM (active),0.833 µM (active),2.96 µM (active),4.69 µM (active),
Clc1ccc2ncc(-c3cccc(NC4CNC4)n3)n2c1,inactive,11.8 µM (active),7.43 µM (active),17.2 µM (active),1.48 µM (active),inactive,3.41 µM (active),8.63 µM (active),,,inactive,,,16.6 µM (active),inactive,inactive,
